Records with an inconclusive call do not appear. Activity calls are given as the source filed them. The call rests on the fitted dose curve; in most records, active means well fitted cell-killing curve with a large enough effect in the repeat runs; inconclusive means weak or mixed curves, or effect the other way; inactive means flat fitted curve, though single readings scatter.
test: cAMP Responsive Elements (CRE) small molecule antagonists, cell-based qHTS assay: qHTS cell viability counter screen (AID 2060913); settings: CRE-bla HEK293T viability, CellTiter-Glo luminescence, 5 h; series mostly up to 92.4 µM; viability change, negative = cytotoxic: at the top concentration; further: nearly all actives have a fitted effect of over 40% in size
Method in brief: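 HEK293T CRE-bla, 2,000 cells/well, 18 h preincubation; cpd in DMSO + NKH477 0.25 uM final, 3 h 37 C/5% CO2; LiveBLAzer 2 h RT, then CellTiter-Glo 30 min RT, luminescence.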
On the % scale 0 is the no-effect control and ±100 the full control effect; potency means the concentration at half of the fitted maximal effect.

Row | Compound | viability change, negative = cytotoxic | Potency
1 | Cc1c(N)cccc1C(F)(F)F | 1.23% [at 42.5 µM] (inactive) | 
2 | C[N+]1(CC2COC(c3ccccc3)(c3ccccc3)O2)CCCCC1 (stereo not given) | 0.835% [at 18.9 µM] (inactive) | 
3 | CCc1c(Br)c(Br)c(Br)c(Br)c1Br | -13.6% (inactive) | 
4 | NC1CCN(c2cccc(Cl)n2)CC1 | 0.651% [at 42.5 µM] (inactive) | 
5 | CC(=O)Nc1ccc(S(=O)(=O)Cl)cc1 | 15.3% (inactive) | 
6 | O=C(O)c1cccnc1Nc1cccc(C(F)(F)F)c1 | 10.9% [at 42.5 µM] (inactive) | 
7 | CC(=O)c1cccnc1 | 4.16% (inactive) | 
8 | CCCCCNCCCCC |  | inactive
9 | CCc1c2c(nc3ccc(OC(=O)N4CCC(N5CCCCC5)CC4)cc13)-c1cc3c(c(=O)n1C2)COC(=O)[C@]3(O)CC | 4.95% [at 42.5 µM] (inactive) | 
10 | O=C(OCCOCCO)c1ccccc1Nc1cccc(C(F)(F)F)c1 | 1.67% [at 42.5 µM] (inactive) | 
11 | CN(C)CCCN |  | inactive
12 | CCCCCCC1CCCC(=O)O1 (stereo not given) | -6.17% (inactive) | 
13 | Fc1c(F)c(F)c(Br)c(F)c1F | 2.67% (inactive) | 
14 | OCc1c[nH]c2ccccc12 | 6.95% (inactive) | 
15 | CCCCCCOC(=O)NC(=N)c1ccc(NCc2nc3cc(C(=O)N(CCC(=O)OCC)c4ccccn4)ccc3n2C)cc1 |  | 26.6 µM (active)
16 | Cc1onc(-c2ccccc2)c1-c1ccc(S(N)(=O)=O)cc1 | 2.62% [at 42.5 µM] (inactive) | 
17 | CC1CCCO1 (stereo not given) | 10.4% (inactive) | 
18 | CCCCCCCCCCCCCC[n+]1ccccc1 |  | 48.6 µM (active)
19 | CC(C)=CCCC(C)CCO (stereo not given) |  | inactive
20 | CCS(=O)(=O)c1ccc(OC)c(C(=O)OC)c1 | 1.74% [at 42.5 µM] (inactive) | 

Row | Compound | viability change, negative = cytotoxic | Potency
21 | CC1=C(CC=O)C(C)(C)CCC1 | 2.03% (inactive) | 
22 | CS(C)=O | -0.437% (inactive) | 
23 | COC(=O)Cc1cccc2ccccc12 | -5.2% (inactive) | 
24 | Cc1cc(C)c(C)c(C)c1 | 0.653% (inactive) | 
25 | Clc1cc(Cl)c2c(c1)N=C1CCCCCN1C2 | -2.32% [at 42.5 µM] (inactive) | 
26 | CCCCNc1ccccc1 | -3.34% (inactive) | 
27 | C=C(C)C(=O)OCCC(F)(F)C(F)(F)C(F)(F)C(F)(F)C(F)(F)C(F)(F)F | 4.25% (inactive) | 
28 | CCCCC(CC)COC(=O)CCCCC(=O)OCc1ccccc1 (stereo not given) | 3.55% (inactive) | 
29 | O=C(O)c1cccc(C[C@@H]2COc3ccc(OCc4nc5cc(F)ccc5s4)cc3[C@@H]2O)c1 | 4.72% (inactive) | 
30 | COc1cc(S(=O)(=O)O)c(C)cc1N=Nc1c(O)ccc2cc(S(=O)(=O)O)ccc12 | -1.36% (inactive) | 
31 | CNCCC(Oc1ccccc1OC)c1ccccc1 (stereo not given) | 8.51% [at 42.5 µM] (inactive) | 
32 | Cc1ccc(C(C)OC(=O)C2(C)CCC(C(=O)O)C2(C)C)cc1 (stereo not given) | 1.43% [at 42.5 µM] (inactive) | 
33 | CN(C)CC[C@@H](c1ccc(Br)cc1)c1ccccn1 | 0.279% [at 42.5 µM] (inactive) | 
34 | CCOCCOC(=O)/C=C/c1ccc(OC)cc1 | 3% [at 42.5 µM] (inactive) | 
35 | CCCCC(=O)O[C@]1(C(=O)CO)CC[C@H]2[C@@H]3CCC4=CC(=O)CC[C@]4(C)[C@H]3[C@@H](O)C[C@@]21C | 5.12% [at 42.5 µM] (inactive) | 
36 | CC(C)(C)OC(=O)c1ccccc1C(=O)O | 9.47% (inactive) | 
37 | O=S(=O)(O)CO | 3.94% (inactive) | 
38 | O=C(O)c1ccc(S(=O)(=O)O)cc1C(=O)O | 10.8% (inactive) | 
39 | O=C(O)c1ccncc1 | -5.68% (inactive) | 
40 | c1cnccn1 | 5.56% (inactive) | 

Source: PubChem BioAssay (Tox21)
